# Laboratory results: PubChem BioAssay AID492992 (Johns Hopkins Ion Channel Center, 2010)
# Screen size: about 4,900 compounds; about 2,100 (43%) were called active.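 Rule for the calls: active = thallium signal inhibited by more than 5 SD of the compound-free buffer control wells, on both duplicate plates; inactive = the rest.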 So high a share suggests a set chosen from earlier hits. The list is a sample of the results.
# Biological target: Potassium channel subfamily K member 9 (Homo sapiens) (UniProt Q9NPC2)
# Assay: blockers of human TASK-3 (KCNK9) channel – HEK293 cells, thallium flux, duplicate, confirmation (AID 492992);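 for inhibition: 0% = assay buffer control wells without compound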
# Conditions: FluxOR thallium flux fluorescence, at 10 µM; hits give high values
# Chain of Potassium channel subfamily K member 9 (Homo sapiens) (Q9NPC2 whole entry, looked up): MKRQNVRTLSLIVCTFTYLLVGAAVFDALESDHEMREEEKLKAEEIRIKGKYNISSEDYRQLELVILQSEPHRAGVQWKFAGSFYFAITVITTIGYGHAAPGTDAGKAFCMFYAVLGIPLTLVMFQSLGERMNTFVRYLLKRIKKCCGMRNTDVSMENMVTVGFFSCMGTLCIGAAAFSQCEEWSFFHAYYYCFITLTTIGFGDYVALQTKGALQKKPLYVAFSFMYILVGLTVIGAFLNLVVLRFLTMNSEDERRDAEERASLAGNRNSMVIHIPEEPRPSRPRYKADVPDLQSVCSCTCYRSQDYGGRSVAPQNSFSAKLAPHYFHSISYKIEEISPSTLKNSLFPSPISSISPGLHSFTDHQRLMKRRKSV
row,Compound,inhibition
1,O=C(NNc1ccccc1Cl)C(O)(c1cccc(C(F)(F)F)c1)c1cccc(C(F)(F)F)c1,44% (active)
2,Cc1cc2ccccn2c1C(=O)c1cccc(S(=O)(=O)N2CCOCC2)c1,inactive
3,Cc1ccc2c(c1)N(C(=O)CCC(=O)N1CCc3ccccc3C1)CCO2,inactive
4,CCCN1C(=O)C(Cc2nc3ccccc3c(=O)n2-c2ccccc2)c2cc(C)ccc21 (configuration not stated),47% (active)
5,CC(Oc1ccc2ccccc2c1)C(=O)NNC(=S)NC(=O)c1ccco1 (configuration not stated),inactive
6,Cc1ccc(Cn2ccc(NC(=O)c3cc(C(C)C)on3)n2)cc1,inactive
7,COc1ccc(-c2n[nH]c3c2CN(C(=O)c2ccc(F)cc2)CC3)cc1,inactive
8,Cc1cc(Oc2ccc(Cl)cc2)nc(SCC(=O)c2ccccc2)n1,34% (active)
9,O=C(NC(=S)Nc1ccccc1C(=O)O)c1ccc(-c2ccc(Br)cc2)o1,inactive
10,CCC/C=C(\CCC)C(NC(=O)Cc1ccccc1)c1ccc(C(=O)OC)cc1 (configuration not stated),67% (active)
11,Cc1cc(C)cc(OCC(=O)Nc2cc(NC(=O)COc3cc(C)cc(C)c3)cc(C(=O)O)c2)c1,inactive
12,CCOC(=O)C1=C(C)Nc2sc(C(=O)c3ccc(Br)cc3)c(N)c2C1c1ccc(C(=O)OC)cc1 (configuration not stated),31% (active)
13,COc1cccc2cc(C(C)N(CCCN3CCOCC3)C(=O)Nc3ccc(Cl)cc3)oc12 (configuration not stated),42.5% (active)
14,CCC(C)(C)n1nnnc1C(c1cccs1)N1CCN(c2nc3ccccc3s2)CC1 (configuration not stated),39% (active)
15,CCOc1ccc(C(C)C)cc1S(=O)(=O)n1nc(C)cc1C,33% (active)
16,c1ccc(C(c2ccccc2)N2CCN(Cc3nnnn3C3CCCCC3)CC2)cc1,34.5% (active)
17,Clc1cccc(-c2nc3nc4ccccc4nc3n2Cc2ccco2)c1,32% (active)
18,CCCCCCCCn1c2c(c(=N)c3c1CCC3)CCCC2,62.5% (active)
19,COC(=O)Cn1cnc2scc(-c3ccc(C)c(C)c3)c2c1=O,inactive
20,COc1ccc(Nc2ncnc3sc(-c4ccccc4)cc23)c(OC)c1,33.5% (active)
21,COc1ccc(-c2noc(CSc3ccc(C)cc3)n2)cc1,inactive
22,Cc1cccc(N2CCN(C(=O)c3cccc(S(=O)(=O)N4CCc5ccccc5C4)c3)CC2C)c1 (configuration not stated),inactive
23,CC(C)C(=O)Nc1cccc(NC(=S)NC(=O)C(c2ccccc2)c2ccccc2)c1,52% (active)
24,COc1ccc(C(=O)NN2C(=O)C3C(c4ccccc4)C=CC(c4ccccc4)C3C2=O)cc1 (configuration not stated),inactive
25,Cc1nc(N2CCN(c3ccccn3)CC2)c2c(C)c(C(=O)Nc3ccc(F)c(Cl)c3)sc2n1,48.5% (active)
26,O=C(N/N=C/c1ccccn1)c1cccc(NC(=O)c2ccc(Cl)cc2)c1,48% (active)
27,O=C(Nc1ccc(S(=O)(=O)N2CCCCC2)cc1)C1CCN(C(=O)c2ccc(F)cc2)CC1,inactive
